PubChem BioAssay AID651597 (National Center for Advancing Translational Sciences (NCATS), 2012)
About 390 (35%) of roughly 1,100 compounds were called active. About 30% were inconclusive and are not listed. The call rests on the fitted dose curve; in most records, active means well fitted inhibition curve with a large enough effect; inconclusive means small, poorly fitted or top-dose-only effect; inactive means flat fitted curve, though single readings scatter. The list shows a part of the results. Entries that show only a call come without a potency.
Further: nearly all actives have a fitted effect of over 65% in size.
Potency means the concentration at half of the fitted maximal effect.

The compounds below were run against Luciferin 4-monooxygenase (Photinus pyralis) (UniProt P08659) (assay: qHTS of Nrf2 Activators: Hit Validation in Secondary FLuc Assay). Details: firefly luciferase inhibition counter-screen, luminescence; series mostly up to 57.5 µM.
Outline: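 Purified firefly luciferase is tested for inhibition by compounds in the presence of its substrates, ATP and D-luciferin, each at Km. Inhibition marks likely false positives arising from reporter-enzyme stabilization.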
`O=C(CCN1C(=O)c2cccc3cccc(c23)C1=O)Nc1ccon1` was tested, and the Potency was “inactive”. With `COc1ccccc1NC(=O)/C=C\c1ccco1` the Potency was 10700 nM (active). With `COC(=O)c1cc2nc(-c3ccccc3)cc(C(F)(F)F)n2n1` the Potency was “inactive”. `Cc1nn(-c2ccc3ccccc3c2)c(=O)c2ccccc12` was tested, and the Potency was 3380 nM (active). For `COc1cccc(-c2nc3n(n2)CCc2ccccc2-3)c1`, the Potency was 953 nM (active). For `Cc1nn(-c2cccc(C(F)(F)F)c2)c(=O)c2ccccc12`, the Potency was “inactive”. For `COc1ccccc1-c1nnc(NC(C)=O)s1`, the Potency was 2690 nM (active). In the case of `O=c1cc(-c2ccco2)nc(SCc2cccc(Cl)c2)[nH]1`, the Potency is reported as “inactive”. In the case of `N=c1n(CCN2CCOCC2)c2ccccc2n1CC(=O)c1cccc([N+](=O)[O-])c1`, the Potency is reported as “inactive”. With `Cc1cc(CNC(=O)c2cccc([N+](=O)[O-])c2)c2ccccc2n1` the Potency was “inactive”. For `O=[N+]([O-])c1ccccc1S(=O)c1ccccc1[N+](=O)[O-]`, the Potency was “inactive”. In the case of `COC(=O)c1ccccc1NC(=O)/C=C/c1ccco1`, the Potency is reported as 8490 nM (active). With `CNc1ccc(-c2nc(-c3ccco3)no2)cc1[N+](=O)[O-]` the Potency was 84.9 nM (active). `CS(=O)(=O)N1CCN(c2ccccc2NC(=O)c2ccc([N+](=O)[O-])o2)CC1` was tested, and the Potency was “inactive”. In the case of `COc1ccccc1Cc1c(-c2ccco2)nc2ccc(Cl)cn12`, the Potency is reported as 2390 nM (active). In the case of `Cn1c(=O)n(C)c2cc(NC(=O)c3cccc([N+](=O)[O-])c3)c(Br)cc21`, the Potency is reported as “inactive”. In the case of `c1ccc(-c2cnc(-c3ccccc3)nn2)cc1`, the Potency is reported as 301 nM (active). With `Clc1cc(Cl)cc(Nc2ncnc(-n3cccc3)n2)c1` the Potency was “inactive”. With `CC(C)Nc1ccc(-c2nc(-c3ccco3)no2)cc1[N+](=O)[O-]` the Potency was 213 nM (active). With `O=C(COC(=O)/C=C/c1ccco1)Nc1ccc(F)cc1Cl` the Potency was “inactive”. `Cc1cccc(C)c1OCC(=O)N/N=C/C=C/c1ccco1` was tested, and the Potency was “inactive”. For `O=[N+]([O-])c1ccc(/C=C/c2ccc3cccc([N+](=O)[O-])c3n2)cc1`, the Potency was “inactive”. In the case of `Clc1ccc2nc(-c3ccco3)c(Cc3ccccc3)n2c1`, the Potency is reported as 10700 nM (active). `CS(=O)(=O)Cc1nc2ccccc2oc1=O` was tested, and the Potency was “inactive”. For `CC(=O)COc1ccc2c(c1C)O/C(=C\c1ccco1)C2=O`, the Potency was 601 nM (active). For `O=C(/C=C/Nc1ccc(F)c(Cl)c1)c1ccco1`, the Potency was 1690 nM (active). `CN(C)CCNC(=O)c1cccc2ccc(-c3ccc(-c4ccccc4)cc3)nc12` was tested, and the Potency was “inactive”. `O=C(Nc1cc(-c2nc3cc(Cl)ccc3o2)ccc1Cl)c1ccco1` was tested, and the Potency was 6010 nM (active). With `CC(C)c1ccc(NC(=O)c2sccc2-n2cccc2)cc1` the Potency was 10700 nM (active). `CN(Cc1ccccc1)C(=O)c1ccc([N+](=O)[O-])o1` was tested, and the Potency was “inactive”. For `COc1nc(-c2ccccc2)cc(-c2ccccc2)n1`, the Potency was “inactive”. In the case of `CCOC(=O)CCn1c(=O)c2cccn2c2cccnc21`, the Potency is reported as “inactive”.
